From PubChem BioAssay (NCI)
Compounds without any hit were thinned out: in the full panel of roughly 79,000, 15% have a hit. Calls of active or inactive are those of the source. Rule as the data show it: active = growth inhibition above about 70%; inactive = the rest.

Key:
[1] = NCI Yeast Anticancer Drug Screen. Data for the rad50 strain (AID 155);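 also: 0% = growth of vehicle-only cultures of the same strain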; details: S. cerevisiae rad50 strain growth inhibition; at 50.0 µM; active compounds read high
Method in brief: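 Genetically altered yeast (DNA repair pathway); compound treatment; growth inhibition vs vehicle ctrl.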

[2] = NCI Yeast Anticancer Drug Screen. Data for the mec2-1 strain (AID 157); details: S. cerevisiae mec2-1 strain, at 50.0 µM, active compounds read high
Method in brief: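 Readout is yeast growth inhibition, normalised to vehicle-treated controls, in the mec2-1 strain exposed to compound.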

[3] = NCI Yeast Anticancer Drug Screen. Data for the sgs1 mgt1 strain (AID 161);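 also: 0% = growth of cultures given vehicle only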; details: S. cerevisiae sgs1 mgt1 strain, at 50.0 µM, active compounds read high
Method in brief: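 This yeast growth screen uses a strain with defined DNA-repair lesions; compound-treated growth is compared with vehicle-treated growth.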

[4] = NCI Yeast Anticancer Drug Screen. Data for the cln2 rad14 strain (AID 165);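 also: 0% = growth equal to vehicle treated cultures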; details: S. cerevisiae cln2 rad14 strain, at 50.0 µM, active compounds read high
Method in brief: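 Relative to vehicle controls, growth inhibition of compound-treated cln2 rad14 yeast was recorded.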

[5] = NCI Yeast Anticancer Drug Screen. Data for the bub3 strain (AID 167); details: S. cerevisiae bub3 mutant strain, at 50.0 µM, active compounds read high
Method in brief: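 Yeast carrying a defined mutation is treated with each compound, and growth is compared with that of vehicle-exposed cells to give inhibition.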

[6] = NCI Yeast Anticancer Drug Screen. Data for the mlh1 rad18 strain (AID 175); details: S. cerevisiae mlh1 rad18 strain growth inhibition; at 50.0 µM; active compounds read high
Method in brief: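 Test agents were incubated with a yeast strain of defined genotype (DNA damage repair defect). Inhibition of growth was derived by comparison with vehicle-exposed cultures.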

Measured: growth inhibition

COC(=O)NC(=Nc1ccc(Oc2ccccc2)cc1NC=O)NC(=O)OC
inactive: [1] 0.15% | [2] -14.8% | [3] -13.6% | [4] 25.4% | [5] 15.9% | [6] 11.5%

COc1ccc(/C(Cl)=C(\C=N/O)c2ccc(OC)c(OC)c2)cc1OC
inactive: [1] -8.45% | [2] 11.9% | [3] -0.7% | [4] 2.05% | [5] 8.15% | [6] -7.45%

CC(=O)OCC(OC(C)=O)C(OC(C)=O)C(OC(C)=O)C(OC(C)=O)C(C=O)OC(C)=O (stereo unspecified)
inactive: [1] -31.6% | [2] -1.7% | [3] 11.7% | [4] -37.2% | [6] -7.95%

Cc1cc2c(=O)cc(-c3ccccc3)oc2c(C(=O)O)c1C
inactive: [1] -12.7% | [2] -8.55% | [3] 14.8% | [4] -19.7% | [6] -10.4%

CCOC(=O)C1SCSCC1=O (stereo unspecified)
inactive: [1] -1.1% | [2] -1.7% | [3] -5.55% | [4] -30.2% | [5] -20.6% | [6] 6%

O=C(N/N=C\c1ccc2c(c1)CCC2)c1cccc2ccccc12
inactive: [1] -5.9% | [2] 1.35% | [3] -11.9% | [4] -6.1% | [6] -2.9%

NC1(C(=O)O)CCCc2ccccc21 (stereo unspecified)
inactive: [1] 13.3% | [2] 8.15% | [3] -1.1% | [4] -1.7% | [6] 8.95%

CCC(C)(NC(N)=O)c1ccccc1 (stereo unspecified)
inactive: [1] -6.9% | [2] 10.4% | [3] -12.1% | [4] -7.5% | [6] -7.35%

CC1(C)OCC2OC=CC(=O)C2O1 (stereo unspecified)
inactive: [1] -8.65% | [2] -2.65% | [3] -0.4% | [4] 5.15% | [6] -68.5%

COC(=O)[C@@]1(NC(=O)C(CC(=O)OC(C)(C)C)NC(=O)OC(C)(C)C)C[C@H]1C (stereo partly specified)
inactive: [1] -48.8% | [2] -28.6% | [3] -33.2% | [4] 6.15% | [6] -14%

CC(C)CC(N)C(=O)NC(Cc1cc2ccccc2[nH]1)C(=O)O (stereo unspecified)
inactive: [1] 2.4% | [2] -6.25% | [3] 7.3% | [4] -17.9% | [6] -0.4%

CC1CCC(C(C)(C)O)CC1O (stereo unspecified)
inactive: [1] -12.9% | [2] 2.05% | [3] 0.9% | [4] -9.05% | [6] -7.55%

CC(CN(C)C)C(=O)C(=Cc1ccccc1)C(=O)C(C)CN(C)C (stereo unspecified)
inactive: [1] 40.1% | [2] 13.1% | [3] 16.9% | [4] 22.5% | [6] 20%

CC(=O)Nc1cccc(Cl)c1
inactive: [1] -2.25% | [2] -24.5% | [3] -0.2% | [4] -4.8% | [6] 6.5%

[O-][n+]1c(/C=C/c2cccc3ccccc23)cccc1/C=C/c1cccc2ccccc12
inactive: [1] -8.6% | [2] 1% | [3] 42.8% | [4] 6.55% | [6] 40.8%

CC/C(=N/O)C(C)C(=O)CCC(=O)Nc1ccc(Cl)cc1 (stereo unspecified)
inactive: [1] -11.6% | [2] -7% | [3] 0.15% | [4] 7.35% | [6] -5.65%

NC(=O)N/N=C/C1CCc2ccccc2C1 (stereo unspecified)
inactive: [1] 6.45% | [2] -10.4% | [3] -12.3% | [4] -6.2% | [5] -1.4% | [6] 1.5%

CCOC(=O)n1ccnc1
inactive: [1] -6.4% | [2] -5.45% | [3] 1.5% | [4] 8% | [5] 9.05% | [6] -2.95%

O=C(O)CN1C(=O)c2ccccc2C1=O
inactive: [1] -8.75% | [2] -15.7% | [3] -5.5% | [4] -25.7% | [6] -20.3%

CC1(c2ccc[n+](Cc3ccccc3)c2)OCCO1
inactive: [1] -15.7% | [2] -31.1% | [3] -12.8% | [4] -11.2% | [6] -27.1%

CCOC(=O)C1(N)CC1
inactive: [1] 4.65% | [2] 7.1% | [3] 2.8% | [4] -10% | [6] 17.2%

OC(CNC1CC2CCC1C2)COc1cccc2ccccc12 (stereo unspecified)
active: [3] 76.5% | [6] 82.4%
inactive: [1] 68.4% | [2] 42.9% | [4] 52.4%

CC(C)CNc1ncnc2[nH]ncc12
inactive: [1] -1.75% | [2] -6.2% | [3] -3.55% | [4] -3.35% | [6] -6.2%

COc1ccccc1-n1c(O)c(N=Nc2ccccc2)c(=O)n(-c2ccc(C)cc2)c1=S
inactive: [1] 38.3% | [2] -8.95% | [3] 66.8% | [4] -10.8% | [6] 12.8%

Cc1cc(=O)oc2c(CNC(CC(C)C)C(=O)O)c(O)ccc12 (stereo unspecified)
inactive: [1] -51.9% | [2] -32.3% | [3] -46.6% | [4] -16.4% | [6] -63.1%

CCCCOC(=O)/C(CC(=O)C=C(C)C)=N\NS(=O)(=O)c1ccc(C)cc1
inactive: [1] 1.75% | [2] -14.1% | [3] -10.5% | [4] 5.3% | [6] -5.75%

Cc1ccc(CC(=O)N(C)C)c([N+](=O)[O-])c1
inactive: [1] -9.5% | [2] -7.15% | [3] -1% | [4] 0.95% | [6] -25.1%

COc1ccc(C(C)c2cc3c(cc2OCC(=O)O)OCO3)cc1OC (stereo unspecified)
inactive: [1] -7.65% | [2] -10.2% | [3] -6.85% | [4] -4.8% | [6] -3.2%

CC(C)CCN(C(=O)CCl)c1ccccc1
inactive: [1] 59% | [2] 32.6% | [3] 52.4% | [4] 15.1% | [5] 33.5% | [6] 63.8%

Cn1c2c(c(=O)n(C)c1=O)CCC(=O)N2
inactive: [1] 4.95% | [2] 0.7% | [3] -6.5% | [4] -32.6% | [6] -9.4%

[O-][n+]1cc[n+]([O-])c2cc(O)ccc21
inactive: [1] -13.5% | [2] -25.1% | [3] 3.8% | [4] -20.1% | [6] 10.7%

O=C(CN1C(=O)c2ccccc2C1=O)Oc1ccccc1
inactive: [1] 1.8% | [2] -7.4% | [3] 1.1% | [4] -9.05% | [6] -5.45%

COC/C=C(\C)CC/C=C(\C)CCC=C(C)C
inactive: [1] -8.2% | [2] 0.95% | [3] -1.2% | [4] 22.6% | [6] 2.95%

Cc1c(C)c2ccc(OC(C)C(=O)O)cc2oc1=O (stereo unspecified)
inactive: [1] -10.9% | [2] 0.8% | [3] 22.2% | [4] 31.5% | [6] 36%

S=C1SCCCN1c1ccccc1
inactive: [1] -6.35% | [2] -4.05% | [3] -4.9% | [4] -14.5% | [6] -20%

NC(=O)CC(N)C(N)=O (stereo unspecified)
inactive: [1] -8.25% | [2] -33.1% | [3] -47.8% | [4] 13.2% | [6] -3.25%

CSc1nc(=O)n(CCC#N)nc1SC
inactive: [1] 32.6% | [2] 21.9% | [3] 34.9% | [4] -7.65% | [6] 12.2%

O=C(CC(=O)C(=O)CC(=O)OCc1ccccc1)OCc1ccccc1
inactive: [1] 15% | [2] -19.9% | [3] -0.3% | [4] 11.9% | [6] 2.55%

Nc1ccc[nH]c1=O
inactive: [1] 15.7% | [2] 4% | [3] 19.6% | [4] 8.8% | [6] -12.4%

O=C(O)C(Br)C(O)c1ccccc1 (stereo unspecified)
inactive: [1] -5.15% | [2] -2.85% | [3] 0.85% | [4] 2.15% | [6] -8.2%
